Results on 27 compounds are retold here after PubChem BioAssay.

The source made the active and inactive calls.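 How the source made its calls, unless noted: active means compounds whose cell count with miR-34 switched on is under 0.7 times the count with it off; inactive means the rest.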

A short description of assay [1]: sensitizers of A549 cells to miR-34 induction, primary screen, imaging, A549 dox-inducible miR-34, nuclei and caspase counts (AID 1347080). Further: test concentration not given here. The conditions noted are these: A549 miR-34 inducible, Hoechst nuclei count, 48 h.
Assay [2] in a line: viability rescue of complex I mutant cybrids, primary screen, cell-based, galactose medium, ATP luminescence (AID 1645843;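 active means z-score of at least 1.8 in each of two replicates, scored against plate mean and spread of sample wells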;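 further: positive z means more ATP and so rescue of galactose-driven cybrid death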). The following applies: complex I mutant cybrid cells, 72 h, stronger effect = higher value.
The mark [3] stands for this setting: stronger effect = lower value, cell number ratio, induced over uninduced.
The mark [4] stands for this setting: measured here: relative caspase fold change +Dox/-Dox.
The mark [5] stands for this setting: measured here: total cells with miR-34 induction, stronger effect = lower value.
[6] abbreviates: measured here: total cells without miR-34 induction.

In the case of `CC(CCC(=O)O)C1CCC2C3C(=O)CC4CC(=O)CC[C@]4(C)C3CC(=O)[C@]12C` (stereo not given in full), the values for the fold change in assay [1] (setting [3]) and in assay [1] (setting [4]) were 0.951 (inactive) and 0.625, respectively. Also, the cell count in assay [1] (setting [5]) came to 9350; in assay [1] (setting [6]), 9830. In addition, the z-score in assay [2] was 0.29 (inactive).
In the same order, the values of `CC1CCC2C(C)C(OC(=O)CCC(=O)O)OC3O[C@@]4(C)CCC1[C@]32OO4` (stereo not given in full) are 0.992 (inactive), 1.91, 6760, 6810 and -1.79 (inactive).
`COc1cc(C=Cc2ccc(O)cc2)cc(OC)c1`: the fold change in assay [1] (setting [3]) was 0.943 (inactive); in assay [1] (setting [4]), 1.26. In addition, the cell count in assay [1] (setting [5]) is 6760; in assay [1] (setting [6]), 7170. The z-score in assay [2] was -1.52 (inactive).
In the same order, the values of `COCC1=C(C(=O)OC(C)OC(=O)OC(C)C)N2C(=O)C(NC(=O)C(=NOC)c3csc(N)n3)C2SC1` (stereo not given) are 0.946 (inactive), 1.68, 9860, 10400 and 0.625 (inactive).
For `CCC(C)C(=O)OC1CC(O)C=C2C=CC(C)C(CCC(O)CC(O)CC(=O)O)C21` (stereo not given), in that order: 0.961 (inactive), 1.91, 10300, 10800 and 0.5 (inactive).
In the same order, the values of `C[C@]12C=CC(=O)C=C1CCC1C2C(O)C[C@@]2(C)C1CC[C@]2(O)C(=O)COC(=O)CCC(=O)O` (stereo not given in full) are 0.962 (inactive), 2.02, 7550, 7850 and 1.77 (inactive).
On to `CC1CN(CCCn2c3ccccc3c3ccccc32)CC(C)N1` (stereo not given), for which the fold change in assay [1] (setting [3]) is 0.806 (inactive); in assay [1] (setting [4]), 1.22. Besides, the cell count worked out at 6730 in assay [1] (setting [5]) and 8340 in assay [1] (setting [6]). Besides, the z-score in assay [2] is -1.61 (inactive).
For `CC1(C)SC2C(N=CN3CCCCCC3)C(=O)N2C1C(=O)O` (stereo not given), in that order: 0.941 (inactive), 1.42, 9640, 10200 and 0.33 (inactive).
In the same order, the values of `CN(C)CCC=C1c2ccccc2COc2ccccc21` are 0.942 (inactive), 2.06, 8300, 8810 and -0.535 (inactive).
In the same order, the values of `CC1CC2C3CC(F)C4=CC(=O)C(Cl)=C[C@]4(C)[C@@]3(F)C(O)C[C@]2(C)[C@@]1(O)C(=O)CO` (stereo not given in full) are 0.952 (inactive), 1.63, 6600, 6930 and 0.895 (inactive).
Turning to `CCOC(=O)O[C@]1(C(=O)OCCl)CCC2C3CCC4=CC(=O)C=C[C@]4(C)C3C(O)C[C@@]21C` (stereo not given in full), the fold change in assay [1] (setting [3]) was 0.961 (inactive); in assay [1] (setting [4]), 1.35. Besides, the cell count is 6110 in assay [1] (setting [5]) and 6360 in assay [1] (setting [6]). Moreover, the z-score in assay [2] was 0.71 (inactive).
`COc1ccc2c3c1OC1CC(O)C=C[C@@]31CCN(C)C2` (stereo not given in full): the fold change in assay [1] (setting [3]) is 0.977 (inactive); in assay [1] (setting [4]) it was 1.4. Further, the values for the cell count in assay [1] (setting [5]) and in assay [1] (setting [6]) were 9660 and 9890, respectively. For the same compound, the z-score in assay [2] is 0.92 (inactive).
Consider `NC(C(=O)NC1C(=O)N2C(C(=O)O)=C(CSc3cn[nH]n3)CSC12)c1ccc(O)cc1` (stereo not given) (tested in a mixture with another compound), for which the fold change in assay [1] (setting [3]) was 0.899 (inactive); in assay [1] (setting [4]), 1.68. Moreover, the values for the cell count in assay [1] (setting [5]) and in assay [1] (setting [6]) were 9710 and 10800, respectively. Besides, the z-score in assay [2] is 0.555 (inactive).
For `CC1CNc2c(cccc2S(=O)(=O)NC(CCCN=C(N)N)C(=O)N2CCC(C)CC2C(=O)O)C1` (stereo not given), in that order: 0.968 (inactive), 1.83, 10100, 10500 and 0.935 (inactive).
In the same order, the values of `COC1C=CO[C@@]2(C)Oc3c(C)c(O)c4c(O)c(c5c(nc6cc(C)ccn65)c4c3C2=O)NC(=O)C(C)=CC=CC(C)C(O)C(C)C(O)C(C)C(OC(C)=O)C1C` (stereo not given in full) are 0.986 (inactive), 1.96, 9910, 10000 and 1.96 (active).
In the same order, the values of `CC(=O)O[C@]1(C(C)=O)CCC2C3C=C(C)C4=CC(=O)CC[C@]4(C)C3CC[C@@]21C` (stereo not given in full) are 0.943 (inactive), 1.2, 6760, 7170 and -0.29 (inactive).
With `CCC(C)C(=O)OC1CCC=C2C=CC(C)C(CCC3CC(O)CC(=O)O3)C21` (stereo not given), the fold change was 0.968 (inactive) in assay [1] (setting [3]) and 0.887 in assay [1] (setting [4]). Also, the cell count came to 1480 in assay [1] (setting [5]) and 1530 in assay [1] (setting [6]). Besides, the z-score in assay [2] was -0.74 (inactive).
For `CC(C)CC(NC(=O)C(COC(C)(C)C)NC(=O)C(Cc1ccc(O)cc1)NC(=O)C(CO)NC(=O)C(Cc1c[nH]c2ccccc12)NC(=O)C(Cc1cnc[nH]1)NC(=O)C1CCC(=O)N1)C(=O)NC(CCCN=C(N)N)C(=O)N1CCCC1C(=O)NNC(N)=O` (stereo not given), in that order: 1.04 (inactive), 1.1, 7490, 7190 and 0.385 (inactive).
For `C[C@]12CCC3c4ccc(O)cc4CCC3C1CCC2O` (stereo not given in full), in that order: 1.11 (inactive), 1.15, 6850, 6160 and 0.465 (inactive).
In the same order, the values of `CN1CC(=O)N2C(Cc3c([nH]c4ccccc34)C2c2ccc3c(c2)OCO3)C1=O` (stereo not given) are 0.932 (inactive), 1.44, 6940, 7450 and 1.56 (inactive).
As for `CN(C)C1C(=O)C(C(=O)NCN2CCCC2)=C(O)[C@@]2(O)C(=O)C3=C(O)c4c(O)cccc4[C@@](C)(O)C3CC12` (stereo not given in full), the fold change in assay [1] (setting [3]) is 0.983 (inactive); in assay [1] (setting [4]), 1.25. Further, the cell count in assay [1] (setting [5]) was determined as 8500; in assay [1] (setting [6]), 8650. Moreover, the z-score in assay [2] was 0.465 (inactive).
`CN1C(=O)CCC1c1cccnc1` (stereo not given): the fold change in assay [1] (setting [3]) is 0.988 (inactive); in assay [1] (setting [4]), 2.52. The results for the cell count in assay [1] (setting [5]) and in assay [1] (setting [6]) were 9830 and 9950, respectively. In addition, in assay [2], the z-score was 0.965 (inactive).
As to `C=C1C(=CC=C2CCC[C@@]3(C)C2CCC3C(C)C=CC(O)C2CC2)CC(O)CC1O` (stereo not given in full), the values for the fold change in assay [1] (setting [3]) and in assay [1] (setting [4]) were 1.02 (inactive) and 1.9, respectively. Moreover, the cell count was found to be 9990 in assay [1] (setting [5]) and 9800 in assay [1] (setting [6]). Besides, the z-score in assay [2] was -1.44 (inactive).
In the same order, the values of `CN1CC(=O)N/C1=N\C(=O)Nc1cccc(Cl)c1` are 1.1 (inactive), 0.699, 10900, 9930 and 0.545 (inactive).
Take `O=C1C2CCCCC2C(=O)N1CCCCN1CCN(c2nsc3ccccc23)CC1` (stereo not given): the fold change was 0.926 (inactive) in assay [1] (setting [3]) and 1.74 in assay [1] (setting [4]). The values for the cell count in assay [1] (setting [5]) and in assay [1] (setting [6]) were 7810 and 8440, respectively. Besides, the z-score in assay [2] was -1.79 (inactive).
For `CC(C)CC(NC(=O)C(O)C(N)Cc1ccccc1)C(=O)O` (stereo not given), the figures for the fold change in assay [1] (setting [3]) and in assay [1] (setting [4]) were 0.913 (inactive) and 1.61, respectively. Further, the cell count in assay [1] (setting [5]) was 8460; in assay [1] (setting [6]) it was 9270. The z-score in assay [2] was 0.29 (inactive).
In the same order, the values of `COC1OC2O[C@@]3(C)CCC4C(C)CCC(C1C)[C@@]24OO3` (stereo not given in full) are 0.961 (inactive), 0.771, 9270, 9650 and -0.035 (inactive).
